From PubChem BioAssay
Hits are enriched below; roughly 4.1% of the tested compounds scored in any of these assays.
hcDAF-12 act: activators of H. contortus DAF-12 nuclear receptor; actives 1.4% (n = 370,000); HEK293 hcDAF-12 lit1-tk-luc reporter, luminescence; 0% DMSO, 100% Δ7-dafachronic acid; activation, % at 6.8 µM;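 active = activation above the mean of all tested compounds plus 3 SD, cut at about 5.5% in these data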;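 note: 100% = response to 3 µM Δ7-dafachronic acid high control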
DAX1 inh-1: inhibitors of human orphan nuclear receptor DAX1 (NR0B1); HEK293 Gal4-DAX1 luciferase reporter, luminescence; P51843; AID 504766; actives 0.99% (n = 340,000); inhibition, % at 6.75 µM;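 active = inhibition above the mean over all tested compounds plus 3 SD, cut at about 4.2% in these data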;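 note: 0% = DAX1-transfected cells with DMSO and 100% = empty-vector control cells with DMSO; inhibition shows as a rise in luminescence from relieved DAX1 repression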
hgDAF12 agonist: hgDAF-12 agonism, primary luciferase screen | HEK293 GAL4-hgDAF12 UAS-luciferase reporter, agonist luminescence; normalized to butyrate control | activation, % at 6.8 µM | actives 1.8% (n = 370,000) | AID 687014;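 active = activation above a cutoff set at the mean of all screened compounds plus 3 SD, cut at about 10% in these data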;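 note: 0% = DMSO wells and 100% = sodium butyrate wells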
DAX1 inh-2: inhibitors of DAX1 repression of SF-1 activated StAR promoter; actives 1.1% (n = 370,000); inhibition, % at 6.8 µM; HEK293T StAR-luciferase reporter, SF-1/DAX-1 repression relief;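 active = inhibition above the mean over all tested compounds plus 3 SD, cut at about 3.6% in these data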;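 note: 0% = DAX-1 cells with DMSO and 100% = cells lacking DAX-1 with DMSO; higher inhibition means more luminescence from relief of DAX-1 repression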
ssDAF-12 act: S. stercoralis DAF-12 activation, primary screen; HEK293 ssDAF-12/GRIP1 lit1-tk-luc reporter, luminescence; % of 3 µM dafachronic acid response; activation, % at 6.8 µM; actives 1% (n = 370,000); AID 652126;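 active = activation above the mean over all tested compounds plus 3 SD, cut at about 0.9% in these data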;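 note: 0% = DMSO-only wells and 100% = 3 µM delta7-dafachronic acid wells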
LXRb hcDAF ctr: activates human LXR-beta, counter-screen for hcDAF-12 agonists; shares compounds with hcDAF-12 act; HEK293 Gal4-LXR tk-luc reporter, luminescence, 24 h; normalized: DMSO 0%, positive control 100%; activation, % at 6.8 µM; 3,400 tested, under 10 active; AID 743027;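 active = mean percent activation of the reporter above a cutoff set as the average over tested compounds plus their standard deviation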
Target sequence (P55055 whole entry, looked up, the tested form may be a part): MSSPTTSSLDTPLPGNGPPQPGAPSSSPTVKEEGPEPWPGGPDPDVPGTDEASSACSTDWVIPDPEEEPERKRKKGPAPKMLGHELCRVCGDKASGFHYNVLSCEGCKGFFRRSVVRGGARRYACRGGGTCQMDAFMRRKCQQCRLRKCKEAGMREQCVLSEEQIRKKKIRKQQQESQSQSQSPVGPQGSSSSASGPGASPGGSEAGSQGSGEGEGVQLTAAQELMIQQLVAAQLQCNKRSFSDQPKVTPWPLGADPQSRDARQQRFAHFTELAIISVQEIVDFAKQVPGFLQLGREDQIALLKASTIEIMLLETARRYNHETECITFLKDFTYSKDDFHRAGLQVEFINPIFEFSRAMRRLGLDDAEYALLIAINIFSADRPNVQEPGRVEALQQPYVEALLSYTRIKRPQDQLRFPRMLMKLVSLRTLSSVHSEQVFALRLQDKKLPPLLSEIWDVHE
hcDAF12 ag: confirmation of H. contortus DAF-12 agonists | HEK293 hcDAF-12 lit1-tk-luc reporter, luminescence; % of Δ7-dafachronic acid response | AID 743032 | actives 61% (n = 3,400) | shares compounds with hcDAF-12 act | activation, % at 6.8 µM;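 active = mean activation across triplicate tests above the threshold derived from the earlier primary screen, cut at about 5.5% in these data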;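 note: 0% = DMSO only wells and 100% = 3 µM Δ7-dafachronic acid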
hgDAF12 ag: confirmation of H. glycines DAF-12 agonists. shares compounds with hgDAF12 agonist. HEK293 GAL4-hgDAF12 luciferase reporter, agonist mode; percent of butyrate response. activation, % at 6.8 µM. actives 80% (n = 3,300);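 active = mean activation over triplicate wells above the hit cutoff derived from the earlier primary screen, cut at about 11% in these data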;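 note: 0% = DMSO low control and 100% = 2 mM sodium butyrate high control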
LXRb DAF12 ctr: counter-screen for DAF-12 agonists: agonists of human LXR-beta. shares compounds with hgDAF12 agonist. AID 743051. 3,300 tested, under 10 active. HEK293 Gal4-LXR luciferase reporter, 24 h. activation, % at 6.8 µM;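 active = mean activation of the triplicate above a set limit carried over from the primary screen, none filed active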
Numbers without * were called inactive; / = no result given.

SMILES	hcDAF-12 act	DAX1 inh-1	hgDAF12 agonist	DAX1 inh-2	ssDAF-12 act	LXRb hcDAF ctr	hcDAF12 ag	hgDAF12 ag	LXRb DAF12 ctr
CCC[C@H]1[C@@H](OC(=O)N2CCOCC2)CC[C@@]23CCCN2C(=O)CCC[C@@H]13	2	/	0	/	-1	/	/	/	/
Cc1cccc2sc(NNC(=O)c3ccc4c(c3)OCCO4)nc12	9.4*	2	1	0	0	0	3	/	/
COc1cccc(C(=O)Cn2c(=N)n(C)c3ccccc32)c1	18*	-1	17*	3	3.2*	2	17*	20*	1
C=CCN1[C@H](Cc2ccccc2)COc2cccc(N3CCCC3)c2S1(=O)=O	-1	/	0	-2	-1	/	/	/	/
Cc1ccc(-c2cc(-c3cccs3)[nH]n2)c(O)c1	19*	3	19*	4.3*	2.3*	2	13*	21*	1
Fc1ccc(-c2csc(Nc3ccccn3)n2)cc1	21*	3	20*	2	4.3*	2	16*	26*	1
COc1ccc(-c2csc(Nc3ncccc3C)n2)cc1	7.5*	3	17*	2	1	1	5	17*	1
O=C(O)Cc1sc(Nc2cccc3ccccc23)nc1-c1ccc(Cl)cc1	6.7*	0	-1	0	0	0	2	/	/
Clc1ccc(-c2cc(-c3nnc4sc(Cc5cccs5)nn34)[nH]n2)cc1	-1	/	-4	-1	-1	/	/	/	/
Cc1ccc(-c2nc(-c3ccncc3)no2)c(Cl)c1	7.6*	0	16*	3	1.5*	1	8.5*	16*	1
CCCCn1c(=N)n(CC(=O)c2ccc(OC)cc2)c2ccccc21	0	/	0	0	-1	/	/	/	/
CCCC(=O)OC12CCCN(C1)/C(=C/c1ccc(C#N)cc1)C2 (stereo not drawn)	0	/	2	0	-1	/	/	/	/
COc1cc(C)ccc1C(=O)N1CCC(Oc2cccnc2)CC1	-3	/	3	0	-1	/	/	/	/
CCN(CC)c1ccc(/C=N/N2C(=O)c3ccccc3C2=O)c(O)c1	6.6*	0	2	0	-1	0	1	/	/
O=C(N/N=C/c1ccc(Br)s1)c1ccccn1	8.2*	2	14*	4.5*	1	1	4	14*	1
CC(C)(C)c1cc[n+](/C(C(=S)Nc2ccccc2F)=C(/[O-])c2ccc3c(c2)OCCO3)cc1	6.8*	2	14*	1	0	0	7.3*	6	0
O=c1[nH]c(N/N=C\c2ccc(F)cc2)nc2ccccc12	8.4*	3	15*	4	1.6*	1	5	18*	1
CCCCCCCCN1C(=O)[C@@H](CC(=O)NCCCC)C[C@@]2(C(=O)OC)C1=C[C@H](COCc1ccccc1)O[C@@H]2C	-1	/	0	-1	-1	/	/	/	/
COc1cccc(N/C=C/C(=O)c2ccc(C)cc2)c1	8.1*	3	14*	3	1.4*	2	11*	24*	1
COC1OC(CO)C(O)C(O)C1O (stereo not drawn)	-1	1	-2	0	-2	/	/	/	/
C=CCN1[C@H](C)COc2cc(F)ccc2S1(=O)=O	-1	/	2	0	-1	/	/	/	/
CCCCCCN1C[C@H](O)[C@@H](n2cc(COC(=O)c3ccccc3)nn2)C[C@@H]1c1ccccc1	-1	0	1	0	-1	/	/	/	/
COC(=O)[C@]12C[C@H](CC(=O)N3CCN(C(=O)C4CC4)CC3)C(=O)N(Cc3ccc(Cl)cc3Cl)C1=C[C@H](C(C)C)O[C@@H]2C1CC1	-3	/	-1	-2	-2	/	/	/	/
O=C(Nc1ccccc1Cl)c1cc2ccccc2o/c1=N\O	11*	4.7*	13*	2	2.1*	1	13*	/	/
O=C(Nc1nccs1)c1ccc2ccccc2n1	18*	1	18*	2	3.6*	2	16*	23*	1
SMILES	hcDAF-12 act	DAX1 inh-1	hgDAF12 agonist	DAX1 inh-2	ssDAF-12 act	LXRb hcDAF ctr	hcDAF12 ag	hgDAF12 ag	LXRb DAF12 ctr
C/C(=N\NC(=O)c1nn(C)c(C)c1Br)c1ccc(NC(=O)c2ccccc2F)cc1	7.2*	4.4*	14*	4.2*	0	0	0	2	0
CCSc1nnc(-c2ccco2)n1C	1	/	-2	1	1	/	/	/	/
COC(=O)c1c(C)oc(C)c1S(=O)(=O)N1CCCCC1	-2	1	-1	-1	-2	/	/	/	/
O[C@@H]1[C@@H](O)[C@H](n2c3ccc(Cl)cc3c3ccc4c5cc(Cl)ccc5[nH]c4c32)OC[C@H]1O	1	/	5	-1	-2	/	/	/	/
CCOc1ncccc1C(=O)OCC(=O)c1ccccc1	-2	-1	-2	-1	-2	/	/	/	/
N/C(=N\OC(=O)c1cccs1)c1ccccc1	7.4*	2	16*	1	2.3*	1	3	15*	1
CC(=O)Nc1ccc(C(=O)Nc2ccc(S(=O)(=O)N3CCOCC3)cc2)cc1	0	1	-1	-1	-1	/	/	/	/
O=C(NC1CCS(=O)(=O)C1)/C(=C\c1ccccc1)NC(=O)c1ccccc1 (stereo not drawn)	1	-1	-1	0	-1	/	/	/	/
[O-][n+]1c(/C=C/c2ccccc2)ccc2ccccc21	13*	7.2*	14*	2	1.5*	1	8.6*	21*	1
Cc1ccc(NC(=O)c2ccccc2O)cc1	10*	0	20*	3	2.1*	2	8.3*	17*	1
O=C(NCc1ccccc1)[C@H]1CCCN1C(=O)[C@H]1CCCN1C(=O)c1ccccc1C(F)(F)F	1	/	-1	1	-1	/	/	/	/
Cc1cccc(C2Nc3ccccc3C(=O)N2c2ccccc2)n1 (stereo not drawn)	1	1	2	0	-1	/	/	/	/
O=C(NC1CC2CCCC(C1)N2C(=O)NC1CCCCC1)c1ccc(F)cc1 (stereo not drawn)	0	0	-2	-1	0	/	/	/	/
Clc1ccccc1Nc1nc(-c2cccnc2)cs1	11*	9.5*	34*	3.7*	1.1*	2	7.3*	24*	1
Cc1ccc2nc3sc(C(=O)NCc4ccco4)c(N)c3cc2c1	8.1*	-1	13*	4.3*	1	1	3	20*	1
CC(C)C[C@H](NC(=O)N1CCOCC1)C(=O)N1CCC[C@H]1C(=O)NCc1ccccc1	0	/	3	-1	0	/	/	/	/
